Screens: PubChem, several laboratories
Hits are enriched below; roughly 5.1% of the tested compounds scored in any of these assays.
TMEM16A act: activators or potentiators of mouse TMEM16A chloride channel | Q8BHY3 | HEK293 TMEM16A/YFP-H148Q/I152L, iodide quench fluorescence; active compounds read low | B-score at 10 µM | actives 0.3% (n = 340,000);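 active means fluorescence-ratio B-score plate-corrected deviation score at least 3 library SD below zero, with starting fluorescence score within 5 deviations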;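 further: channel opened by trigger with iodide after compound preincubation; score built on the fluorescence ratio of max minus min over baseline; more negative score means more quench and so TMEM16A activation or potentiation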
Target sequence (Q8BHY3 whole entry, looked up): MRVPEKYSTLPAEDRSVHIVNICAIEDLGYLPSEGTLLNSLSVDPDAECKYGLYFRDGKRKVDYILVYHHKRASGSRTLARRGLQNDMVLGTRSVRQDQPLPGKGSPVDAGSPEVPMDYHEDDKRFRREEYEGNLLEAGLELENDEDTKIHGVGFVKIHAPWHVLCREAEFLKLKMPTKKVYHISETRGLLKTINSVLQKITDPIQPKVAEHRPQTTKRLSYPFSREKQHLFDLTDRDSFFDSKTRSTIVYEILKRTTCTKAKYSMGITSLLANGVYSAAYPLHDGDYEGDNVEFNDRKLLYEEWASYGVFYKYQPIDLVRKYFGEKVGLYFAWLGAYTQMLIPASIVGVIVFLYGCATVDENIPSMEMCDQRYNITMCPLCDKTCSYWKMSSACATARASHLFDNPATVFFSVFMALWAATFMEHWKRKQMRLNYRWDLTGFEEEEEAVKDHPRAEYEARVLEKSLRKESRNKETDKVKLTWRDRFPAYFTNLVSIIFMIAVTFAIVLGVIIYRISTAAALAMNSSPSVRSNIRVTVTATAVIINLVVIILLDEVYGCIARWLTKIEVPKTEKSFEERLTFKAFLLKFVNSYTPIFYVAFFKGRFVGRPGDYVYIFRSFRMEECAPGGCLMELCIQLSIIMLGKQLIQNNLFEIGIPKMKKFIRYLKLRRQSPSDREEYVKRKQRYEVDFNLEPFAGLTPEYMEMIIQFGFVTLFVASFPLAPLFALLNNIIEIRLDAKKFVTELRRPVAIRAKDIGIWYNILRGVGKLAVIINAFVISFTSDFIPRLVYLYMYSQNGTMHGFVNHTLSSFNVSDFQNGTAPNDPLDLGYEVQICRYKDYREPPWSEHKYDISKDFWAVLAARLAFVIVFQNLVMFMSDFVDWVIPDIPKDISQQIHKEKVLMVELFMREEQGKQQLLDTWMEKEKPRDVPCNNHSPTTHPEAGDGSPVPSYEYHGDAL
CRFBP-R2 agonist: agonists of human CRF-binding protein/CRF-R2 receptor complex. HEK293 CRF-R2/CRF-BP, calcium dye fluorescence (FLIPR); percent of saturating CRF peptide response. activation, % at 13.2 µM. actives 0.46% (n = 350,000). AID 588473;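 active means activation of at least 50%, plus an integration ratio under a set limit after plate pattern correction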
TMEM16A inh: mouse TMEM16A channel inhibition, primary screen; Q8BHY3; HEK293 TMEM16A/YFP iodide influx fluorescence, ionomycin; normalized B-score (activity score, 25-100; higher = stronger inhibition) at 10 µM; actives 1.2% (n = 310,000); AID 588511;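 active means ratio plate-corrected score three or more library SD toward inhibition, starting fluorescence score within five deviations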;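 further: score derived from kinetic fluorescence span divided by baseline fluorescence per well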
CRFBP-R2 block: antagonists of CRF-binding protein/CRF-R2 receptor complex; AID 588475; HEK293 CRF-R2/CRF-BP, CRF-induced calcium fluorescence; inhibition, % at 11.8 µM; actives 0.59% (n = 350,000);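 active means inhibition of the ligand-induced calcium signal above about 50% at the single tested concentration, limit read from the data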
NR3A LBD binder: modulates the human NR3A ligand-binding domain; NR3A LBD differential scanning fluorimetry, Tm shift; 0% = protein alone, 100% = glycine-bound protein; Tm shift relative to glycine control, % at 25 µM; actives 2.5% (n = 340,000);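 active means melting temperature shift of at least 10% of the positive control shift, at one fixed dose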
MPTP inh: inhibitors of mitochondrial permeability transition pore. isolated mouse mitochondria, Ca2+ swelling absorbance, 30 min. inhibition, % at 10 µM. actives 1.4% (n = 360,000). AID 602449;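 active means inhibition of 50% or more, scaled per plate between neutral and stimulator controls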
Numbers stand for hits; – = inactive; · = not tested or not shown.

SMILES | TMEM16A act | CRFBP-R2 agonist | TMEM16A inh | CRFBP-R2 block | NR3A LBD binder | MPTP inh
CN(CC(=O)N1CCc2ccccc21)S(=O)(=O)c1ccc(Br)s1 | – | – | – | – | 15.5 | –
Cc1cccc(NC(=O)CSCC(=O)Nc2cc(Cl)ccc2N2CCOCC2)c1 | – | – | – | – | – | –
COCCNC(=O)Cn1cc(/C=C(\C#N)C(=O)NC2CCCC2)c2ccccc21 | – | – | – | – | – | –
CS(=O)(=O)NCCCNc1ccc(C(F)(F)F)cc1[N+](=O)[O-] | – | – | – | – | – | –
Cc1ccc(C(=O)NCCNC(=O)c2ccc(F)cc2)cn1 | – | 79.8 | – | – | – | –
Cc1ccc(S(=O)(=O)NCCc2c[nH]c3ccccc23)cc1 | – | – | – | – | 23 | –
CC(=O)Nc1ccc(/C=C/c2ccc3cccc([N+](=O)[O-])c3n2)cc1 | – | – | – | – | 26 | –
Cc1ccc(C)c(NC(=S)Nc2ncccc2C)c1 | – | – | – | 124.2 | – | –
CCCCCCc1cc2cc(/C(N)=N/NC(=O)c3ccncc3)c(=O)oc2cc1O | – | 102.3 | · | – | – | –
COc1cc2c(C)nc3c(c(C)nn3-c3ccccc3)c2cc1OC | – | – | – | – | – | –
Cn1nc(C(F)(F)F)c(C#N)c1N1CCN(c2ccccc2)CC1 | – | – | – | – | – | –
COc1ccc([C@H]2C[C@H](n3cc(COC(=O)c4ccccc4)nn3)[C@@H](O)CN2Cc2cccs2)cc1 | · | – | · | – | · | –
CC1(c2ccc(OC(F)F)cc2)NC(=O)N(CC(=O)Nc2ccc(OC(F)F)cc2)C1=O (configuration not stated) | -14 | – | – | – | – | –
CCN(CC)c1ccc(/C=C2\C(=N)N3N=C(CC(=O)N4CCOCC4)SC3=NC2=O)cc1 | – | 109.3 | – | – | – | –
CC(=O)N1CCN(C(=O)COC(=O)c2oc3ccccc3c2C)CC1 | – | – | · | – | – | –
N#C/C(=C\c1c[nH]c2ccccc12)C(=O)Nc1ncc(Cc2ccc(Cl)cc2Cl)s1 | – | – | – | – | 38 | –
COc1cc(C(=O)NCc2ccc(S(N)(=O)=O)cc2)ccc1OCC(=O)Nc1cccc(C(F)(F)F)c1 | – | – | – | – | – | –
O=c1[nH]c2cc([N+](=O)[O-])ccc2c2ccc([N+](=O)[O-])cc12 | – | – | · | – | 12.6 | –
CN(C)Cc1csc(NC(=O)Nc2cccc(Cl)c2)n1 | · | · | · | · | · | –
C=CC[C@H]1C(C(=O)OCC)=CC[C@@H](c2ccccc2)N1S(=O)(=O)c1ccc(C)cc1 | · | · | · | · | · | –
O=C(Cc1csc(NC(=O)Nc2ccc(Cl)cc2)n1)NCc1ccccn1 | – | – | – | – | – | –
c1cc(-c2nnc(-c3ccncc3)o2)ccn1 | – | – | – | – | – | –
COc1ccc(N(CC(=O)NCc2ccco2)C(=O)CNS(=O)(=O)c2ccc(Cl)cc2)cc1 | – | – | – | – | – | –
O=C(CSc1n[nH]c(-c2ccncc2)n1)Nc1ccccc1Cl | – | – | – | – | – | –
C=CCn1c(SCC(=O)Nc2cc(C)on2)nc2ccccc21 | · | – | · | – | · | –
SMILES | TMEM16A act | CRFBP-R2 agonist | TMEM16A inh | CRFBP-R2 block | NR3A LBD binder | MPTP inh
COc1ccc(OC)c(NC(=O)c2cc(-c3c(C)cc(C)cc3O)n[nH]2)c1 | – | – | – | – | – | –
CC(C)[C@H](NC(=O)OCc1ccccc1)C(=O)OCC(=O)N1CCCCC1 | – | – | · | – | – | –
COc1ccc(-c2noc(-c3ccccc3-c3ccccc3)n2)cc1 | – | – | 25 | – | – | –
CCOc1cc(/C=N/NC(=O)c2cc(C)[nH]n2)ccc1OC(=O)c1ccc([N+](=O)[O-])cc1 | · | · | 100 | · | · | ·
O=C(NC1CCN(C(=O)Nc2ccc(F)cc2)CC1)c1ccc(F)cc1 | -5.2 | – | – | – | – | –
Cc1ccc(C(=O)Nc2cccc(C(=O)NCc3ccccc3)c2)o1 | – | – | – | – | – | –
CN1CCN(c2ccc(-c3cc(NC=O)c4ncc(-c5ccccc5)n4c3)cc2)CC1 | · | · | · | · | · | –
CCOC(=O)Cn1c(=O)oc2cc(S(=O)(=O)NC(C)(C)CC)ccc21 | – | – | – | 89.2 | – | –
N#Cc1c(N)n(-c2cccc(C(=O)O)c2)c2nc3ccccc3nc12 | – | – | – | 57.2 | – | –
Cc1ccnc(NC(=O)c2ccc(NC(=O)CC3SC(N4CCCC4)=NC3=O)cc2)c1 (configuration not stated) | – | – | – | – | – | –
